Compound activity deposited in PubChem by several laboratories.
CYP2C9 inhib = blockers of cytochrome P450 2C9 activity – biochemical, luminescence, ADME assay, primary screen | 96,000 compounds, 20% hits | inhibition, % at 5 µM | AID 777, 2007 | P11712 | CYP2C9 Supersomes, luciferin-H conversion;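 active = blocking of liver enzyme CYP2C9 beyond about 50% at 5 µM, limit read from the data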
Target sequence (P11712 whole entry, looked up): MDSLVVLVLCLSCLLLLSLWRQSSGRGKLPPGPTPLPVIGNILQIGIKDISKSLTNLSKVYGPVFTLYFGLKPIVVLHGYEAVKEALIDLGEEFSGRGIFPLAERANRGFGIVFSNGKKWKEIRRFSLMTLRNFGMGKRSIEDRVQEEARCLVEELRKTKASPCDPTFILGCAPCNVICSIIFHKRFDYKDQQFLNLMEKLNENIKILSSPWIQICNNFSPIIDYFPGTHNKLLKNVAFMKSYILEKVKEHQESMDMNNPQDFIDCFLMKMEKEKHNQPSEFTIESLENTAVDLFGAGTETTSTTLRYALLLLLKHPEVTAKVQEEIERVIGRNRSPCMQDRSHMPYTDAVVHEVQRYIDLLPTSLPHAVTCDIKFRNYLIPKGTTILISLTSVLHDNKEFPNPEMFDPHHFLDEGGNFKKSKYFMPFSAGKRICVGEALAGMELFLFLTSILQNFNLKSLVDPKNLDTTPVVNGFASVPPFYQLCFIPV
D1 mod = D1 CRE-luciferase signal change, two-sided – cell-based, HEK293 D1, dopamine EC30, D1 allosteric modulator project, primary screen. dopamine EC30 potentiation; actives deviate in either direction. B-score at 10 µM. 58,000 compounds, 5.9% hits. AID 641, 2007;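 active = luminescence count or its row- and column-corrected plate score outside the 99.7% band of the plate's sample wells, on either side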
CYP2C19 inhib = blockers of cytochrome P450 2C19 activity – biochemical, luminescence, ADME assay, primary screen; P33261; CYP2C19 Supersomes, luciferin-H EGE luminescence, 30 min; inhibition, % at 5 µM; 96,000 compounds, 21% hits; AID 778, 2007;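 active = CYP2C19 inhibition above a set limit at 5 µM in the primary screen, cut at about 50% in these data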;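 note: plate controls were negative control wells for no effect and 2.5 mM tranylcypromine positive control for full effect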
CYP2C19 activ = human CYP2C19 activators, primary screen, biochemical, luminescence; Cytochrome P450 2C19 (Homo sapiens), P33261; recombinant CYP2C19, luciferin-H EGE luminescence; active compounds read high; 0 = fully inhibited enzyme, 1 = untreated enzyme; activation factor at 5 µM; 96,000 tested, under 10 active; AID 1025, 2008;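 active = activation factor of at least 2 at 5 µM in the primary screen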;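 note: 0 = wells with 2.5 mM tranylcypromine and 1 = vehicle-only wells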
hDAT+cocaine = changed hDAT dopamine uptake under cocaine IC80, either direction, primary screen, cocaine antagonist project, cell-based, LLC-PK1 hDAT, [14C]-dopamine uptake, MLSMR | Sodium-dependent dopamine transporter (Homo sapiens), Q01959 | LLC-PK1 hDAT cells, [14C]-dopamine uptake with cocaine IC80; actives deviate in either direction | B-score at 10 µM | 110,000 compounds, 1.3% hits | AID 449768, 2010;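 active = Z score or B-score, a plate-position-corrected score, falls beyond the plate's 99.7% confidence bounds, in either direction; inactive = both scores lie inside the 99.7% bounds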;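 note: scored against the spread of the other compound wells on the same plate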
CYP2C9 act = human CYP2C9 activators, primary screen, biochemical, luminescence | Cytochrome P450 2C9 (Homo sapiens), P11712 | recombinant CYP2C9, luciferin-H conversion; active compounds read high; factor 1 = untreated enzyme, 0 = blocked | activation factor at 5 µM | 96,000 compounds, 1.4% hits;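 active = activation factor of 2 or more for CYP2C9 at a 5 µM dose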;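 note: 0 = sulfaphenazole-blocked wells and 1 = vehicle-only wells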
* = called active by the depositor. Hits are enriched below; roughly 28% of the tested compounds scored in any of these assays.

Screening CCC(CC)NC(=O)c1cc2c(C)nn(Cc3ccccc3Cl)c2s1 returned CYP2C9 inhib 71*, CYP2C19 inhib 39, CYP2C19 activ 0.6, hDAT+cocaine -0.71 and CYP2C9 act 0.3.
CCCN1C(=O)SC(CC(=O)Nc2cccc3ccccc23)C1=O (configuration not stated) was read as hDAT+cocaine -0.17.
Screening COc1cc(OC)cc(C(=O)N2CCN=C2SCc2cccnc2)c1 returned CYP2C9 inhib 90*, D1 mod 0.046, CYP2C19 inhib 100*, CYP2C19 activ 0, hDAT+cocaine 1.6* and CYP2C9 act 0.1.
Cc1noc(C)c1C(=O)N1CCCc2ccccc21 was read as CYP2C9 inhib 4, CYP2C19 inhib 18, CYP2C19 activ 0.8, hDAT+cocaine -0.24 and CYP2C9 act 1.
`COC(=O)c1ccc(C(=O)OC)c(NC(=O)N2c3ccccc3Sc3ccccc32)c1` gave CYP2C9 inhib 51*, CYP2C19 inhib 12, CYP2C19 activ 0.9, hDAT+cocaine 0.0071 and CYP2C9 act 0.5.
COc1cccc(-c2nc3n(n2)C(c2cccs2)C(C(=O)Nc2cccnc2)=C(C)N3)c1 (configuration not stated) was read as CYP2C9 inhib 99*, D1 mod -1.1, CYP2C19 inhib 77*, CYP2C19 activ 0.2, hDAT+cocaine 1.4 and CYP2C9 act 0.
Screening Cn1c(=O)c2c(nc(NCc3ccco3)n2CC(O)COc2ccccc2)n(C)c1=O (configuration not stated) returned CYP2C9 inhib 47, D1 mod -1.2, CYP2C19 inhib 24, CYP2C19 activ 0.8 and CYP2C9 act 0.5.
Screening Nc1ccc(N2CCN(C(=O)c3ccco3)CC2)cc1 returned CYP2C9 inhib 18, CYP2C19 inhib 44, CYP2C19 activ 0.6, hDAT+cocaine -0.72 and CYP2C9 act 0.8.
Screening CCOC(=O)C1=C(CSc2nc3c(cc2C#N)CN(C)CC3)OC(N)=C(C#N)C1c1ccc(Cl)cc1 (configuration not stated) returned CYP2C9 inhib 44, CYP2C19 inhib 32, CYP2C19 activ 0.7, hDAT+cocaine -0.017 and CYP2C9 act 0.6.
Cc1ccc(C)c(-n2c(CNc3ccc(F)cc3)nnc2SCC(N)=O)c1 was read as CYP2C9 inhib 22, D1 mod 0.015, CYP2C19 inhib 2, CYP2C19 activ 1, hDAT+cocaine 1.1 and CYP2C9 act 0.8.
For Cc1ccc(S(=O)(=O)N2CCN(c3nc(C(C)C)c4c(c3C#N)CC(C)(C)OC4)CC2)cc1 the results were CYP2C9 inhib 95*, D1 mod 0.02, CYP2C19 inhib 68*, CYP2C19 activ 0.3, hDAT+cocaine 0.59 and CYP2C9 act 0.1.
CCc1nc2ccccc2c(C(=O)OCC(=O)Nc2cccc(S(=O)(=O)N3CCOCC3)c2)c1C was read as CYP2C9 inhib 3, CYP2C19 inhib 24, CYP2C19 activ 0.8, hDAT+cocaine 0.23 and CYP2C9 act 1.
COC(=O)c1c(NC(=O)C2(C)Cc3ccccc3C(=O)O2)sc2c1CCCC2 (configuration not stated) was read as CYP2C9 inhib 56*, CYP2C19 inhib 60*, CYP2C19 activ 0.4, hDAT+cocaine 0.17 and CYP2C9 act 0.4.
Screening Cc1ccc(SCC(=O)Nc2ccccc2C(=O)O)cc1 returned CYP2C9 inhib 85*, CYP2C19 inhib 34, CYP2C19 activ 0.7, hDAT+cocaine 1.1 and CYP2C9 act 0.2.
For CN(c1ccc(C(=O)NCC2CCCO2)cc1)S(C)(=O)=O (configuration not stated) the results were CYP2C9 inhib -1, CYP2C19 inhib -1, CYP2C19 activ 1, hDAT+cocaine 0.35 and CYP2C9 act 1.
COc1ccc(C)cc1S(=O)(=O)N(CC(N)=O)Cc1ccccc1 was read as CYP2C9 inhib 33, D1 mod 0.019, CYP2C19 inhib 99*, CYP2C19 activ 0, hDAT+cocaine -0.075 and CYP2C9 act 0.7.
Cc1nnc2n(Cc3ccccc3)c(=O)c3c4c(sc3n12)CCCC4 was read as CYP2C9 inhib 9, D1 mod 6.3*, CYP2C19 inhib -1, CYP2C19 activ 1 and CYP2C9 act 0.9.
For O=C(c1ccncc1)N1CCN(C(=O)c2cccs2)CC1 the results were CYP2C9 inhib 34, D1 mod -0.13, CYP2C19 inhib 72*, CYP2C19 activ 0.3, hDAT+cocaine -0.035 and CYP2C9 act 0.7.
For C=CCOc1ccc(CNC(C)(C)CO)cc1OCC the results were CYP2C9 inhib 15, CYP2C19 inhib 40, CYP2C19 activ 0.6, hDAT+cocaine -0.015 and CYP2C9 act 0.9.
COC(C[C@@H](O)[C@@H](C)[C@@H](O)COCc1ccccc1)OC was read as hDAT+cocaine -0.5.
Screening NC(=O)CSc1nnc(-c2ccc(O)cc2)n1Cc1ccco1 returned D1 mod 1.1 and hDAT+cocaine -0.59.
CCC(C(=O)NC1CCCC1)N(C(=O)Cn1nnc(-c2ccc(C)cc2)n1)C1CCCC1 (configuration not stated) was read as hDAT+cocaine 3.7*.
For CCOC(=O)C1CCCN(Cc2nc(N)nc(Nc3ccc(Cl)cc3)n2)C1 (configuration not stated) the results were CYP2C9 inhib 67*, D1 mod 0.21, CYP2C19 inhib 63*, CYP2C19 activ 0.4, hDAT+cocaine 0.45 and CYP2C9 act 0.3.
Screening O=C(NCc1cccnc1)NC1(C(F)(F)F)Oc2ccc(Cl)cc2O1 (configuration not stated) returned CYP2C9 inhib 58*, CYP2C19 inhib 91*, CYP2C19 activ 0.1, hDAT+cocaine -7.4* and CYP2C9 act 0.4.
COc1ccc(CNC(=O)C(C)N=C2NS(=O)(=O)c3ccccc32)cc1OC (configuration not stated) was read as CYP2C9 inhib 15, CYP2C19 inhib 8, CYP2C19 activ 0.9, hDAT+cocaine -0.84 and CYP2C9 act 0.8.
For O=C(NCC1CCCO1)C1CC(c2ccccc2Cl)=NO1 (configuration not stated) the results were CYP2C9 inhib -318, CYP2C19 inhib 56*, CYP2C19 activ 0.4, hDAT+cocaine 0.47 and CYP2C9 act 4.2*.
CCc1nnc(NC(=O)c2ccc(S(=O)(=O)N3CCOCC3)cc2)s1 was read as CYP2C9 inhib 2, D1 mod 0.19, CYP2C19 inhib -6, CYP2C19 activ 1.1, hDAT+cocaine -1.4 and CYP2C9 act 1.
For COc1cccc(-c2nc(OC(C)C)c3ccccc3n2)c1 the results were CYP2C9 inhib 5, CYP2C19 inhib 5, CYP2C19 activ 0.9, hDAT+cocaine 1.2 and CYP2C9 act 0.9.
`Cn1c(=O)c2c(ncn2CC(=O)Nc2ccc(Cl)cc2Cl)n(C)c1=O` gave CYP2C9 inhib 13, D1 mod 0.87, CYP2C19 inhib 18, CYP2C19 activ 0.8, hDAT+cocaine 0.51 and CYP2C9 act 0.9.
`NS(=O)(=O)c1ccc(NC(=O)CSc2nnc(Cc3cccs3)n2-c2ccccc2)cc1` gave CYP2C9 inhib 5, CYP2C19 inhib -13, CYP2C19 activ 1.1, hDAT+cocaine -0.031 and CYP2C9 act 0.9.
